A selection: hits, their analogues and other compounds. The true share with any hit is near 22%.
LmPK inhibitor = blocks Leishmania mexicana pyruvate kinase activity; purified LmPK, Kinase-Glo ATP luminescence, 1 h; Potency, µM (series often up to 57.5 µM), without a hit: at the top dose activity change, negative = inhibition, most hits filed as inhibitors; 290,000 tested, 0.37% active; Q27686; also: potency is read from the fitted curve at half-maximal effect; % is scaled to controls: 0 for no effect and ±100 for the full control effect
Target sequence (Q27686 whole entry, looked up): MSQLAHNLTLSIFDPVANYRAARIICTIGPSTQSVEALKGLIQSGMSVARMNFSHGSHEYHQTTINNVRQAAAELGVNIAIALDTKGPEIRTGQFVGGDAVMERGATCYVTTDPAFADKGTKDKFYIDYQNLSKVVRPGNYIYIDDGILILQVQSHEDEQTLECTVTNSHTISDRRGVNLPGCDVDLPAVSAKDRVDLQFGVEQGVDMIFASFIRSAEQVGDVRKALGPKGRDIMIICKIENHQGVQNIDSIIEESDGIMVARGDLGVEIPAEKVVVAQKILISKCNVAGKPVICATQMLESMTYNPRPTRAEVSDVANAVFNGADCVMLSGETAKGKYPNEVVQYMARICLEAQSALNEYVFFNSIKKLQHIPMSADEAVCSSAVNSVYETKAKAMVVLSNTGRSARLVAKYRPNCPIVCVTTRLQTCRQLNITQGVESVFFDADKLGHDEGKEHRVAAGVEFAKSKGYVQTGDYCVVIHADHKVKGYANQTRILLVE
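ATP generated from ADP (0.1 mM) and PEP (0.5 mM) by 0.1 nM LmPK over 1 h at room temperature (pH 7.2 imidazole buffer) was detected by coupled luciferase luminescence. Values were normalized to uninhibited and no-enzyme wells.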
Pf growth 48h = inhibits P. falciparum growth in the first generation, 48 h; AID 504832; 310,000 tested, 5.9% active; Potency, µM (series often up to 28.7 µM), for the others: top-dose activity change, negative = inhibition, hits mostly inhibitors; P. falciparum luciferase growth in erythrocytes, 48 h; also: potency is read from the fitted curve at half-maximal effect; % is scaled to controls: 0 for no effect and ±100 for the full control effect
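Read-out is firefly luciferase luminescence from an integrated reporter in P. falciparum, so falling signal marks reduced parasite growth. Infected erythrocytes were at 2% hematocrit and 0.1% parasitemia (final) in Albumax-supplemented RPMI 1640.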
Shiga inhibitor = inhibitors of Shiga toxin in Vero cells; 290,000 tested, 9.2% active; AID 2315; Vero cells, Shiga toxin protein synthesis inhibition reporter; inhibition, % at 38.7 µM; in the data active = inhibition mostly above about 28%, no sharp cut-off; inactive = mostly below about 43%; also: 0% is about no effect
Pf growth 96h = inhibits malaria parasite growth, 96 h. Potency, µM (series often up to 28.7 µM), without a hit: top-dose activity change, negative = inhibition, hits mostly inhibitors. 320,000 tested, 6.9% active. P. falciparum luciferase reporter growth, 96 h; also: potency is read from the fitted curve at half-maximal effect; % is scaled to controls: 0 for no effect and ±100 for the full control effect
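Erythrocytes infected with luciferase-expressing P. falciparum were dispensed at 2% hematocrit and 0.05% parasitemia (final), then incubated with compounds 96 hours at 37 C in 5% CO2. Luminescence after detection reagent addition reported growth.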
CHX counter = counter-screen for Shiga toxin inhibitors: cycloheximide protein synthesis inhibition | cell reporter, cycloheximide protein synthesis inhibition counterscreen | max response, % | 300,000 tested, 12% active; in the data active = max response mostly above about 13%, no sharp cut-off; inactive = mostly below about 14%; also: read at 38.3 µM for the half of the compounds with a filed dose; 0% is about no effect
Active calls of the source: *; i = inactive; ? = inconclusive; nt = no result given; + = active, no number; ! = a repeat was not active; [ ] = dose if it differs, or a comment. Unless noted, calls follow the shape of the dose curve; as a rule, active = well fitted inhibition curve with a large enough effect; inconclusive = small, poorly fitted or top-dose-only effect, or another doubt; inactive = no such curve, though single readings can be large or run the other way.

SMILES	LmPK inhibitor	Pf growth 48h	Shiga inhibitor	Pf growth 96h	CHX counter
O=C(Nc1ccccc1)N1CCN(c2nc3ccccc3s2)CC1	3%	?	0	nt	27*
COc1nc(NC(C)(C)C)nc(Oc2ccc(=O)n(C)n2)n1	-1%	nt	-9	12µM*	-6
COc1ccccc1OC(C)C(=O)Nc1nc(-c2ccc(S(=O)(=O)N3CCOCC3)cc2)cs1 (stereo not drawn)	1%	?	-17	12µM*	-2
CCN(CC(=O)Nc1cc(Cl)ccc1C)C(=O)CCS(=O)(=O)c1ccc(C)cc1	nt	-15%	nt	7%	nt
Cc1nc2ccccc2c(=O)[nH]1	-5%	nt	-4	nt	-9
COc1ccc(NC(=O)CSc2nnc(-c3ccncc3)o2)c([N+](=O)[O-])c1	6%	17%	-3	?	-3
CCN(CC)CCCNC(=O)C1c2ccccc2C(=O)N(CCOC)C1c1ccc(F)cc1 (stereo not drawn)	-16%	1%	-17	13µM*	1
COc1cc(Cl)ccc1OCc1cc(C(=O)NCC(C)c2ccccc2)no1 (stereo not drawn)	10%	28%	33	-28%	25*
O=C(COc1ccccc1Cl)Nc1nnc(S(=O)(=O)N2CCCCCC2)s1	2%	-15%	17	?	5
O=C1NC(=O)C(Cc2ccc(OCCN3COc4ccccc4C3=O)cc2)S1 (stereo not drawn)	nt	nt	9	nt	25*
Cc1noc(C)c1COc1cccc(C(=O)OC(C)C(=O)Nc2ccc3c(c2)OCO3)c1 (stereo not drawn)	9%	-5%	-7	nt	-2
N/C(=N\OC(=O)c1ccccc1Cl)c1ccccc1	14µM*	129%	70*	85%	35*
O=C(Nc1nnc(-c2ccc(F)cc2)s1)c1ccco1	6%	75%	34	?	9
COc1ccc(S(=O)(=O)NCC2CCCO2)cc1NC(=O)c1ccccc1F (stereo not drawn)	-5%	22%	-7	-4%	-2
CCOc1ccccc1-c1ccc(C(=O)O)o1	nt	nt	i	nt	-3
CCSC1=N/C(=C/c2ccsc2)C(=O)N1c1ccccc1	3%	20%	-9	7.4µM*	-2
C=CCn1c(=O)c2ccccc2n2c(SCC(=O)Nc3sc(C(=O)N(CC)CC)c(C)c3C(=O)OCC)nnc12	1%	12µM*	-7	0%	3
COc1ccc(-c2cc3nc4n(c(=O)c3s2)CCC4)cc1	7.1µM*	36%	91*	?	33*
CCOC(=O)C1CCCN(C(=O)COc2ccc(S(=O)(=O)N(CC)c3ccccc3)cc2)C1 (stereo not drawn)	-1%	?	-5	-20%	-2
CCCn1c(SC(C)C(=O)NC2CCCC2)n[nH]c1=O (stereo not drawn)	nt	7%	nt	36%	nt
CCCN(C(=O)C1CCN(S(=O)(=O)c2ccc(OC)c(OC)c2)CC1)C1CCS(=O)(=O)C1 (stereo not drawn)	nt	?	nt	-3%	nt
CC(/C=N\NC(=O)Cn1c(C)nc2ccccc21)=C\c1ccccc1	5%	16%	17	32%	-1
Cc1ccc(Nc2nc3ccccc3c(=O)[nH]2)cc1C	3%	?	36*	0%	37*
CCCCc1ccccc1NC(=S)NC1CCCC1	1%	9.3µM*	-8	?	1
O=C(NNC(=O)C1CC2CCC1C2)c1sc2ccccc2c1Cl (stereo not drawn)	-1%	85%	85*	47%	54*
SMILES	LmPK inhibitor	Pf growth 48h	Shiga inhibitor	Pf growth 96h	CHX counter
O=C(NCc1ccccn1)c1cc(-c2ccccc2)nc2ccccc12	-3%	?	-10	6%	-2
COc1ccc(Cl)c2sc(N3CCN(C(C)=O)CC3)nc12	-3%	5%	-10	22%	1
COc1ccc(/C(N)=N/OC(=O)CN(C)S(=O)(=O)c2ccccc2)cc1	-1%	15%	41	-1%	14
COCC(C)N1C(=O)Cc2c1nc(N)c1c(N)nc(N3CCN(c4ccccc4F)CC3)c(C#N)c21 (stereo not drawn)	6%	5.9µM*	-3	1.3µM*	6
CCc1ccc(CN(C(=O)c2cc3ccccc3oc2=O)C2CCS(=O)(=O)C2)cc1 (stereo not drawn)	-21%	-3%	72*	13%	27*
O=C(NCCc1c[nH]c2ccccc12)c1cc(Cl)c2c(c1)OCO2	3%	21%	96*	41%	48*
CNC(=O)CN1C(=O)COc2ccc(S(=O)(=O)N3CCCCCC3)cc21	0%	10%	-9	12%	-2
O=C(CSc1ncnc2c1oc1ccccc12)Nc1nc2ccccc2s1	-3%	?	10	1%	-3
Cc1c(CCC(=O)O)c(=O)oc2cc(OCc3ccccc3Br)ccc12	7%	17%	3	29%	-4
Cc1ccsc1C(=O)OCC(=O)Nc1sccc1C(N)=O	-5%	105%	65*	275%	42*
CCCCC(=O)OCc1c(-c2ccccc2)ncc2ccccc12	nt	-6%	nt	?	nt
COc1ccc(-c2csc(-c3ccc(C(=O)O)cc3)n2)cc1	-9%	245%	61*	i	27*
O=C(Nc1nnc(-c2ccccc2Cl)o1)c1ccco1	-13%	17%	11	125%	9
COc1cc(C(=O)Nc2cccc(-n3cnnn3)c2)cc(Cl)c1OC	-6%	9.3µM*	-3	?	-1
CCN1CC2=C(OC(N)=C(C#N)C2c2cccs2)/C(=C/c2cccs2)C1 (stereo not drawn)	2%	12µM*	-16	54%	-1
CCOC(=O)CSc1ncnc2c1cnn2-c1ccc(C)cc1	-3%	28%	-4	13µM*	-2
Nc1ncnc(N2CCOCC2)c1N	-4%	7%	-8	3%	-1
C=CCn1c(=NC(=O)C2CC2)sc2cc(NC(C)=O)ccc21	9%	nt	42	1%	28*
C=CCN=C1S/C(=C\c2ccc(N(C)C)cc2)C(=O)N1CC=C	-2%	-12%	59*	-51%	45*
Cc1ccccc1C(=O)Oc1cccc2c(O)cccc12	6%	?	12	?	9
Cc1ccsc1C(=O)OCC(=O)NCCNC(=O)COC(=O)c1sccc1C	nt	15%	nt	49%	nt
COc1cccc(/C=N/Nc2nc3ccccc3n3cnnc23)c1O	-11%	?	-4	?	10
CCCCCCCCCCCCC/C=C/[C@@H](O)[C@@H](N)CO	nt	9%	nt	13%	nt
CCOC(=O)c1ccc(Nc2sc(C(=O)c3cccc([N+](=O)[O-])c3)c(N)c2C#N)cc1	2%	40%	3	31%	-2
Cc1cc2nc(-c3ccc(SCc4ccccc4C#N)nc3)[nH]c2cc1C	-4%	0%	46*	0%	34*
